Assay [1] is described as follows: Primary qHTS for inhibitors of La Crosse Virus (LACV) - induced cell death in SH-SY5Y cells (AID 1508616).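 Also: top concentration of the series differs between compounds; 0% = infected DMSO wells and 100% = uninfected DMSO wells; higher means more rescue of cells from virus-induced death.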 The essentials:
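Protection against LACV-induced cell death is scored in SH-SY5Y cells exposed to compounds and virus (0.01 MOI) for 6 days. Data normalized to virus-infected DMSO wells and virus-free DMSO wells.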
Background: qHTS replaces the single test concentration by a dilution series.

A short description of assay [2]: Primary qHTS for small molecule stabilizers of the endoplasmic reticulum resident proteome: Secreted ER Calcium Modulated Protein (SERCaMP) assay (AID 1508630). Also: % is scaled to controls: 0 for no effect and ±100 for the full control effect. Summed up: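 GLuc-SERCaMP-expressing SH-SY5Y cells, pretreated 16 h with compound, are challenged with thapsigargin to empty ER calcium stores; after 4 h, coelenterazine is added directly to the medium and luminescence is imaged.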

Assay [3] concerns the target Calcium and integrin-binding protein 1 (Homo sapiens) (UniProt Q99828). Briefly: Primary qHTS for Identification of Calcium Integrin Binding Protein 1 (CIB1) Competitor (AID 1508620).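 Also: GST tagged CIB1 binding a fluorescein labelled alphaIIb integrin peptide tracer; top concentration of the series differs between compounds; % is scaled to controls: 0 for no effect and ±100 for the full control effect.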 The essentials: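 CIB1-GST (1 uM final) and compound incubated 15 min at room temperature before adding FITC-alphaIIb peptide tracer (100 nM final). Competition for binding read by fluorescence polarization (ex 480, em 540) after another 15 min at room temperature.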

Assay [4] can be described thus: Cytotoxicity counterscreen for inhibitors of SARS-CoV-2 cell entry (AID 1645845; calls by dose curve; also: % is scaled to controls: 0 for no effect and ±100 for the full control effect; nearly all actives have a fitted effect of over 50% in size). The note with it: outcome: dose series up to 57.1 µM unless noted. The essentials: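 48 h compound treatment (after 1 h preincubation), HEK293-ACE2 cells, 37 C/5% CO2; ATP luminescence endpoint; normalized to cell wells and media blanks.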
Assay [5] is described as follows: Primary qHTS to identify inhibitors of SARS-CoV-2 cell entry (AID 1645846; calls by dose curve; also: potency is read from the fitted curve at half-maximal effect; nearly all actives have a fitted effect of over 45% in size). Conditions: activity change, negative = inhibition: at 57.1 µM (top of the series) unless noted. Summed up: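 Entry measured by luciferase signal 48 h after adding SARS-CoV-2-S pseudotyped MLV particles to HEK293-ACE2 cells preincubated 1 h with compounds. Normalisation: bald particles and spike particles.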

In assay [6] the target is Cytochrome P450 2C9 (Homo sapiens) (UniProt P11712). Briefly: Cytochrome P450 family 2 subfamily C member 9 (CYP2C9) small molecule antagonists: luciferase biochemical (cell-free) qHTS assay (AID 1645842; active = well fitted curve in the direction sought with a large enough effect in the repeat runs; an effect the other way counts as inactive or inconclusive; also: nearly all actives have a fitted effect of over 55% in size; also: potency is read from the fitted curve at half-maximal effect; as to activity change, negative = inhibition: % is scaled to controls: 0 for no effect and ±100 for the full control effect). The essentials: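 Luminescence, after 20 min with luciferin detection reagent, reflected CYP2C9 turnover during a 1 h NADPH-driven reaction at 37C. Enzyme-substrate mix contained 0.4% bovine serum albumin and was preincubated with compound 10 min at room temperature.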

Assay [7] is described as follows: Primary qHTS for inhibitors of nuclear receptor binding SET domain protein 2 (NSD2) in an isogenic RCH-ACV NSD2 p.E1099K mutant (9B) (AID 1645876). Also: nearly all actives have a fitted effect of over 70% in size. Also: potency is read from the fitted curve at half-maximal effect. As to activity change, negative = viability loss: % is scaled to controls: 0 for no effect and ±100 for the full control effect.
The target in assay [8] is Cytochrome P450 2D6 (Homo sapiens) (UniProt P10635). In words: Cytochrome P450 family 2 subfamily D member 6 (CYP2D6) small molecule antagonists: luciferase biochemical (cell-free) qHTS assay (AID 1645840; active = well fitted curve in the direction sought with a large enough effect in the repeat runs; an effect the other way counts as inactive or inconclusive; also: nearly all actives have a fitted effect of over 55% in size; also: potency is read from the fitted curve at half-maximal effect). The essentials: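 P450-Glo luminescent screen: recombinant CYP2D6 enzyme–proluciferin substrate mix preincubated with compound 10 min at room temperature, then NADPH regeneration added for 1 h at room temperature. Detection reagent added for 20 min; luciferin light read as relative luminescence units.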

A short description of assay [9]: Confirmatory qHTS to identify inhibitors of SARS-CoV-2 cell entry (AID 1645844; calls by dose curve; also: potency is read from the fitted curve at half-maximal effect; nearly all actives have a fitted effect of over 45% in size). Conditions: SARS-CoV-2 pseudotyped particle cell entry, luciferase. The essentials:
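Luminescence from a luciferase reporter, read 48 hr after pseudotyped-particle addition, gives entry signal, normalised to spike-bearing PP wells and bald PP lacking fusion protein wells. Cells are Expi293F stably expressing human ACE2, compound-pretreated 1 hr.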

A short description of assay [10]: VSVG counterscreen qHTS to identify inhibitors of SARS-CoV-2 cell entry (AID 1645847; calls by dose curve; also: potency is read from the fitted curve at half-maximal effect; nearly all actives have a fitted effect of over 65% in size). Conditions: VSV-G pseudotyped particle entry, luciferase. Summed up:
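Luminescence read after 48 h infection at 37 C with VSV-G-pseudotyped MLV particles, following 1 h compound exposure of Expi293F cells stably expressing human ACE2; scaled between bald particle and VSV-G particle wells.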

“And” between values parts separate entries of the source, which are not always exact repeats. Identical values can stand only once. Records with an inconclusive call do not appear. A number with no mark means an inactive call. The source made the active and inactive calls. Unless noted, calls follow the shape of the dose curve; as a rule, active = well fitted curve in the direction sought with a large enough effect; inconclusive = small, poorly fitted or top-dose-only effect, or another doubt; inactive = no such curve, though single readings can be large; an effect the other way counts as inactive or inconclusive.

Sequence of Cytochrome P450 2C9 (Homo sapiens) (P11712 whole entry, looked up): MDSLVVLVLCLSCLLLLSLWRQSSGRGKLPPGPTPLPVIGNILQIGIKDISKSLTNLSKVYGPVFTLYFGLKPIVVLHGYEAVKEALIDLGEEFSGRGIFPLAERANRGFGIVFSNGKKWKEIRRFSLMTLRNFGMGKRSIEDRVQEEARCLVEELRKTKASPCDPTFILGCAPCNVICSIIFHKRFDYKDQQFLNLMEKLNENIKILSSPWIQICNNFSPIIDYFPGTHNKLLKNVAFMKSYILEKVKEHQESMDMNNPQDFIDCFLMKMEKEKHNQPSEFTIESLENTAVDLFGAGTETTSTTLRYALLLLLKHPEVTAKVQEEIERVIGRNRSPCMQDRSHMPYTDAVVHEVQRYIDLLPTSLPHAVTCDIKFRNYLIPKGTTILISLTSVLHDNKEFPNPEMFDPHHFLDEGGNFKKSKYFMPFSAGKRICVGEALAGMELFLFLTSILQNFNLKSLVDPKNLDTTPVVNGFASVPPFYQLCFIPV
Sequence of Cytochrome P450 2D6 (Homo sapiens) (P10635 whole entry, looked up): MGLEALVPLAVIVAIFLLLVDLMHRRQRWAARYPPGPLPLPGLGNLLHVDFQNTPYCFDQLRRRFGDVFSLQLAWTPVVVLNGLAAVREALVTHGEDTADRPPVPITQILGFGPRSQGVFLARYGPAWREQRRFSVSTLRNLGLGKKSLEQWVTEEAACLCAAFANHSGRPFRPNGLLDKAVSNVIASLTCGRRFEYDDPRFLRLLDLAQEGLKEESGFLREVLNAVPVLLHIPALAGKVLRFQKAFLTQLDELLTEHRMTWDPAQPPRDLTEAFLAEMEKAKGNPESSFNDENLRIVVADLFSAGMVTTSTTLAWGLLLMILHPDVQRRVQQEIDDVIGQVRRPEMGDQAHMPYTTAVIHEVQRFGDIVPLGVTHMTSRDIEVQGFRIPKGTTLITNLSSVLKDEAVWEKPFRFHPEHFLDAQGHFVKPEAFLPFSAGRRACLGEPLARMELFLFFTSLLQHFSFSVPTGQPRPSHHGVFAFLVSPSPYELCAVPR
Sequence of Calcium and integrin-binding protein 1 (Homo sapiens) (Q99828 whole entry, looked up): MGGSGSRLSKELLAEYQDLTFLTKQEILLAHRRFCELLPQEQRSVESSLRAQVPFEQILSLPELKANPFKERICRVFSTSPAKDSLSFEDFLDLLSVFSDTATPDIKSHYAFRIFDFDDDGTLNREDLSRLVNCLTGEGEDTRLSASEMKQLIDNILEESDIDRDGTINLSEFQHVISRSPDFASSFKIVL

For `C[C@@H]1O[C@H](C[N+](C)(C)C)CS1`, in assay [1], the Potency entry was “inactive”. Also, in assay [2], the result was inactive.
`C=CCN(C1=NCCN1)c1c(Cl)cccc1Cl`: in assay [1], the Potency entry was “inactive”. The result in [2] was inactive.
For `CC1=C2C[C@H]3[C@@H](CC=C4C[C@@H](O)CC[C@@]43C)[C@@H]2CC[C@]12O[C@@H]1C[C@H](C)CN[C@H]1[C@H]2C`, in [3], the Potency entry was “inactive”. Besides, in [4], the result was inactive. Moreover, in [5], the Potency was 17.8 µM (active).
Consider `C[C@@](O)(COc1ccc(C#N)cc1)C(=O)Nc1ccc(C#N)c(C(F)(F)F)c1`, for which the Potency entry in assay [3] is “inactive”. In addition, in assay [6], the Potency is 1.51 µM (active).
Turning to `CC(=O)OC1CC(O)C(C)(C)C2CC(OC(C)=O)C3(C)C(CCC4(C)C(c5ccoc5)C(=O)C5OC543)C12C` (centres undefined), the Potency result in assay [3] and in [7] was “inactive” throughout.
For `COC1C(O)C(OC2CCC3(C=O)C(CCC4C3CCC3(C)C(C5=CC(=O)OC5)CCC43O)C2)OC(C)C1OC1OC(CO)C(O)C(O)C1O` (centres undefined), the Potency result in assay [3] was “inactive”. Moreover, the Potency in assay [7] was 171 nM (active).
For `CN1[C@H]2C[C@H](OC(=O)[C@H](CO)c3ccccc3)C[C@@H]1[C@@H](O)C2`, in that order: “inactive” and “inactive”.
Take `COc1ccccc1CN[C@H]1C2CCN(CC2)[C@H]1C(c1ccccc1)c1ccccc1`: the Potency entry in [3], in assay [6] and in assay [7] was “inactive” throughout. Also, in [8], the Potency was 0.19 µM (active).
For `CCOc1ccccc1-n1c(C(C)N2CCN(C(=O)COc3ccc(Cl)cc3)CC2)nc2ccccc2c1=O` (centres undefined), the Potency entry in [3] and in assay [8] was “inactive” each time. Further, the Potency is 13.5 µM (active) in assay [6]; 0.0192 µM (active) in assay [9]; 10 µM (active) in assay [5]; 19.2 µM (active) in assay [10]; 916 nM (active) and 662 nM (active) in assay [7].
Take `Cc1cn(C[C@H](N)C(=O)O)c(=O)n(Cc2cc(-c3ccccc3)sc2C(=O)O)c1=O`: the Potency result in [3], in assay [8], in assay [6] and in assay [7] was “inactive” each time.
As for `OC1(c2ccc(Cl)cc2)c2ccccc2C2=NCCN21` (centres undefined), the Potency entry in assay [3] was “inactive”. Besides, the results for the Potency in assay [8] and in assay [6] were 2.68 µM (active) and 15.1 µM (active), respectively.
Consider `C/C=C(\C)C(=O)OC1CC2C(CC=C3CC(OC4CC(OC)C(OC5CC(OC)C(OC6OC(C)C(OC7OC(CO)C(O)C(O)C7O)C(OC)C6O)C(C)O5)C(C)O4)CCC32C)C2(O)CCC(C(C)=O)C12C` (centres undefined), for which the Potency result in assay [3] was “inactive”. Also, the activity change, negative = viability loss in assay [7] was -7.24% [at 9.23 µM].
Turning to `COC(=O)N1CCN(C(=O)Cc2ccc(Cl)c(Cl)c2)[C@@H](CN2CCCC2)C1`, the Potency result in [3], in assay [6] and in [7] was “inactive” throughout. In addition, the Potency in assay [8] is 4.77 µM (active).
For the compound `COC1=CC(=O)O[C@@H](/C=C/c2ccccc2)C1`, the Potency entry in assay [3] and in assay [7] was “inactive” each time.
Consider `Cc1c(Cl)cccc1S(=O)(=O)Nc1nc(CC(=O)N2CCN(C)CC2)cs1`, for which the Potency result in assay [3], in assay [8] and in assay [7] was “inactive” each time. Moreover, in assay [6], the Potency is 21.3 µM (active).
As for `CCc1c(C(=O)C(N)=O)c2c(OCC(=O)OC)cccc2n1Cc1ccccc1`, the Potency entry in assay [3], in [8] and in assay [7] was “inactive” each time. Also, the Potency in [6] was 13.5 µM (active).
For the compound `CO[C@@H]1[C@H](O)[C@@H](O[C@@H]2C[C@H]3CC[C@@H]4C(CC[C@]5(C)[C@@H](C6=CC(=O)OC6)CC[C@]45O)[C@@]3(C)[C@H](O)C2)O[C@H](C)[C@@H]1O[C@@H]1O[C@H](CO)[C@@H](O)[C@H](O)[C@H]1O` (some centres undefined), the Potency result in assay [3] was “inactive”. In assay [7], the Potency is 121 nM (active).
For the compound `C[C@H](NC(=O)Cc1cc(F)cc(F)c1)C(=O)N[C@@H]1N=C(c2ccccc2)c2ccccc2N(C)C1=O`, the Potency entry in assay [3] and in assay [6] was “inactive” throughout.
In the case of `CN1C(=O)c2ccccc2NC(=O)C1Cc1ccccc1` (centres undefined), the Potency result in assay [3] and in [7] was “inactive” each time.
As for `COc1cc(CCNCc2ccccc2O)c(OC)cc1C#N`, the Potency result in assay [3] and in [7] was “inactive” each time. The Potency in [8] was 1.9 µM (active); in assay [6], 9.52 µM (active).
Regarding `COC(=O)C1(C)CCC(O)C2(C)c3cc(O)c(C(C)C)cc3C(O)C(OC(C)=O)C12` (centres undefined), the Potency result in [3] and in [7] was “inactive” in each case.
Take `CC(C)C1(OO)C=C2C(=O)CC3C(C)(C(=O)O)CCCC3(C)C2CC1` (centres undefined): the Potency result in assay [3] and in assay [7] was “inactive” each time.
For `CC(N)Cc1c[nH]c2ccccc12` (centres undefined), the Potency result in assay [3], in [6] and in assay [7] was “inactive” throughout. In [8], the Potency is 23.9 µM (active).
For `CC(C)[C@@H](CN1CC[C@@](C)(c2cccc(O)c2)[C@@H](C)C1)NC(=O)[C@H]1Cc2ccc(O)cc2CN1`, the Potency entry in assay [3] and in assay [6] was “inactive” in each case. For the same compound, the Potency in assay [8] is 6.01 µM (active); in assay [7], 18300 nM (active).
For the compound `Cc1cc(C(=O)CN2CCCC2)c(C)n1-c1ccc(F)cc1`, the Potency entry in [3], in [6] and in [7] was “inactive” in each case. Moreover, the Potency in [8] is 0.952 µM (active).
For the compound `OCCCCC#Cc1cncc(OC[C@@H]2CCN2)c1`, the Potency entry in assay [3], in assay [8], in assay [6] and in assay [7] was “inactive” each time.
For `COc1cc(C)[nH]c(=O)c1CNC(=O)c1c(C)n([C@H](C)C2CCOCC2)c2ccccc12`, the Potency entry in assay [3], in assay [8] and in [7] was “inactive” in each case. Moreover, in assay [6], the Potency is 13.5 µM (active). For the same compound, in [4], the call was inactive.

For the origin of these results see PubChem BioAssay (NCATS).
